The source made the active and inactive calls. How the calls were made is not given here.

As usually defined, the viability is a read-out of living cells in per cent, often relative to untreated cells.

The nature of the test: antiviral efficacy and BSC cell toxicity – BSC cells, SV40 T antigen inhibitor project, confirmation (AID 2615). The following applies: BSC cells SV40 infection; outcome: CPE inhibition; viability: CPE inhibition, viability, at 100 µM, stronger effect = lower value; series mostly up to 200 µM.
Regarding `CCN(CC)C(=O)c1ccc2nc(N)sc2c1`, the viability was 87.6% and the molecule was called inactive.
For the molecule `Nc1nc2ccc(C(=O)N3CCCCC3)cc2s1`, the molecule was classed as inactive and the viability worked out at 103%.
On the same counts, the results for `Nc1nc2ccc(S(=O)(=O)N3CCCCC3)cc2s1` are “inactive” and 0.95%.
For `COc1ccc(-n2nnnc2C(Cl)(Cl)c2nnnn2-c2ccc(OC)cc2)cc1` the same measures were “inactive” and 6.3%.
As for `Cc1ccc2c(c1)C1C=CCC1C(C(=O)O)N2` (configuration not stated), the viability is 41.3% and the molecule was classed as inactive.
Regarding `Cc1cc(C)c2c(=O)n(CC(=O)Nc3cccc(Cl)c3C)sc2n1`, the viability came to 2.65% and the result was inactive.
On the same counts, the results for `Nc1nc2ccc(C(=O)N3CCOCC3)cc2s1` are 101% and “inactive”.
With `ClC(Cl)(c1nnnn1-c1ccccc1)c1nnnn1-c1ccccc1`, the viability was determined as 0.34%.
As to `ClC(Cl)(c1nnnn1-c1ccc(Br)cc1)c1nnnn1-c1ccc(Br)cc1`, the viability was -0.31% and the molecule was classed as inactive.

For the origin of these results see PubChem BioAssay AID2615 (Southern Research Specialized Biocontainment Screening …, 2010).
